# Measurements from PubChem BioAssay AID602412 (Johns Hopkins Ion Channel Center, 2012).
# This is one part of the list. Calls of active or inactive are those of the source.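 The calls were made as follows: active = calcium signal rise, corrected for plate position, at least 3 library SD high, with starting brightness within 5 such deviations; inactive = the rest.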
# Target: Mas-related G-protein coupled receptor member X1 (Homo sapiens) (UniProt Q96LB2)
# Assay: activators of human MrgX1 calcium signaling – HEK293 cells, Fluo-4 calcium flux, confirmation (AID 602412)
# Settings: MrgX1-HEK293, Fluo-4 calcium fluorescence, FDSS; at 10 µM; stronger effect = higher value
# Sequence of Mas-related G-protein coupled receptor member X1 (Homo sapiens) (Q96LB2 whole entry, looked up): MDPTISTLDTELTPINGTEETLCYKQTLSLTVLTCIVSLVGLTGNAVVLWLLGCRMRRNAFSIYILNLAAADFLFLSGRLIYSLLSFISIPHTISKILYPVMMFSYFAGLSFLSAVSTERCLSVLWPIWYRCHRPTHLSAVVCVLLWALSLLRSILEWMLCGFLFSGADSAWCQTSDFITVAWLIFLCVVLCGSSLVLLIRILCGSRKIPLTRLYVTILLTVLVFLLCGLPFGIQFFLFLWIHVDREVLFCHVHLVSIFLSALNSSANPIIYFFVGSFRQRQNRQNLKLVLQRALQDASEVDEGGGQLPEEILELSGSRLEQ
smiles,measurement,value
CCCCC(=O)N/N=C/c1c(O)n(CC)c(=S)n(CC)c1=O,activation,372% (active)
